# This is a sample that favours compounds with a hit; in the whole collection about 4% have one here.
# MITF act: activators of MITF-driven TRPM1 promoter reporter, primary screen, cell-based, SK-MEL-5, luciferase, single point; SK-MEL-5 TRPM1-promoter luciferase, 24 h; % of positive control, neutral wells = 0; 300,000 compounds, 0.75% hits; activation, % at 12.5 µM; AID 588334, 2011;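 active = mean activation of at least 80% with every replicate also reaching 80%; inconclusive = mean reaches 80% but some replicate falls short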;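 also: 0% = neutral control wells and 100% = parthenolide positive control wells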
# LMP1 NFkB inh: EBV LMP1-driven NF-kappaB luciferase reporter inhibitors, primary screen, cell-based, luminescence, single point. LMP1-induced NF-kappaB luciferase reporter cells. inhibition, % at 12.5 µM. 350,000 compounds, 0.69% hits. AID 504558, 2011; in the data active = inhibition above about 41%; inconclusive = no clear call, values can overlap the other calls;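 also: 0% = neutral control wells and 100% = reference inhibitor control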
# Wnt bcat act: Wnt/beta-catenin pathway activators, primary screen, cell-based, plate reader, single point; Wnt/beta-catenin reporter cell assay, activator; activation, % at 9.35 µM; 300,000 compounds, 1.2% hits; in the data active = activation above about 30%, passing the limit was not always enough; inconclusive = no clear call, values can overlap the other calls;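 also: 0% = neutral control wells and 100% = positive control wells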
# C2C12 statin: suppressors of statin myotoxicity in C2C12 myotubes, primary screen, cell-based, single point, plate reader. C2C12 myotubes + simvastatin, ATP luminescence, 48 h; scaled: DMSO 0, geranylgeraniol control 100. rescue of ATP level, % at 7.49 µM. 330,000 compounds, 0.78% hits. AID 602340, 2012;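 active = mean ATP rescue above about 67%, or every replicate alone reaching that limit, limit read from the data, passing the limit was not always enough; inconclusive = no clear call, values can overlap the other calls; inactive = mean under the limit and some replicate under it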;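 also: myotubes were challenged with 10 µM simvastatin during compound exposure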
# TRPM1 prom inh: inhibitors of MITF-dependent TRPM1 promoter reporter, primary screen, cell-based, SK-MEL-5, single point, luciferase; SK-MEL-5 TRPM1 promoter luciferase, 24 h; inhibition, % at 12.5 µM; 330,000 compounds, 0.83% hits; AID 488899, 2010;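 active = mean inhibition across replicates of 60% or more, whatever share of single replicates reaches that level; inconclusive = some that reach 60%, reason not given; inactive = mean inhibition across replicates below 60%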
# esBAF inh: Bmi1 luciferase reporter increase in mESCs, primary screen, esBAF inhibitor project, mouse ES cells, Bmi1 luciferase knock-in, single point. 350,000 compounds, 2% hits. 24 h; 100% = twice the neutral-well signal. AID 602393, 2012. reporter increase, % at 12.5 µM; in the data active = activation above about 40%; inconclusive = no clear call, values can overlap the other calls;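 also: 0% = median of the plate's neutral control wells and 100% = double that signal; a rise in the Bmi1 reporter signal indicates esBAF inhibition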
# Starred values were filed as active, the others as inactive; ? = inconclusive; nt = no result given.
SMILES,MITF act,LMP1 NFkB inh,Wnt bcat act,C2C12 statin,TRPM1 prom inh,esBAF inh
N#Cc1c(Nc2ccccc2)sc(C(=O)c2ccc(F)cc2)c1N,-7,43*,2,nt,6,nt
Cc1cccc(NC(=S)N=Nc2c(O)n(CN3CCOCC3)c3ccccc23)c1C,-5,31,-5,nt,9,nt
COc1cccc(N(C(=O)c2snc(C(N)=O)c2N)C(C(=O)NCC2CCCO2)c2cccs2)c1 (stereo not drawn),-3,-8,0,-10,4,26
COc1ccc(F)cc1-c1cc(C(=O)NC2CCCCC2)[nH]n1,nt,nt,2,-10,nt,49*
COCC1CCN(C(=O)c2cc(COc3ccc(OC)c4ccccc34)on2)C1 (stereo not drawn),49,-35,18,-8,-42,?
CCOC(=O)/C(N=Nc1ccc2c(c1)OCO2)=C(\C)O,115*,-43,7,nt,-106,nt
CCC(=O)N(C)C[C@H]1Oc2cc(-c3ccccc3)ccc2S(=O)(=O)N([C@H](C)CO)C[C@@H]1C,nt,nt,nt,-10,nt,2
Cn1cc(Br)c(C(=O)N/N=C/c2cc3c(cc2Cl)OCO3)n1,89*,-6,28,3,-91,47*
Cc1ccc2cc(C#N)c(SCC(=O)N3CCCC3)nc2c1,67,-8,33*,7,-65,9
Cc1ccc(S(=O)(=O)N(C)C[C@@H]2Oc3c(NC(=O)Nc4ccccc4)cccc3C(=O)N([C@@H](C)CO)C[C@@H]2C)cc1,nt,nt,nt,-9,nt,5
Cc1cc2ncn(/N=C/c3ccc([N+](=O)[O-])o3)c2cc1C,-85,-48,2,87*,85*,19
Cc1cc(C(=O)COc2cccc([N+](=O)[O-])c2)c(C)n1C1CC1,105*,-38,-2,-4,-106,71*
CN1C[C@H](C(=O)NC2(C)OC3(O)[C@@H]4CCCN4C(=O)[C@H](Cc4ccccc4)N3C2=O)CC2c3cccc4[nH]cc(c34)C[C@H]21 (stereo partly drawn),6,4,-3,-15,-5,6
COCC1CCN(C(=O)c2cc(COc3ccc(F)cc3F)on2)C1 (stereo not drawn),11,-6,3,10,-11,6
COc1ccc(OC)c(S(=O)(=O)N/N=C\c2ccc3c(c2)OCO3)c1,43,-10,11,10,-44,47*
CCOc1ccccc1NC(=O)Nc1cccc(NC(C)=O)c1,23,-7,-3,10,-22,6
N/C(=N\OC(=O)c1cccc2ccccc12)c1cccnc1,35,-71,45*,7,-33,44*
CN(C)c1ccc(/C=C/c2ccc3c4ccccc4ccc3[n+]2-c2ccccc2)cc1,-103,-19,-9,-171,104*,-68
CC1CC(C)CN(C(=O)CCNS(=O)(=O)c2cccs2)C1 (stereo not drawn),10,-3,0,nt,-12,nt
Cc1ccc(C)c(NC(=O)c2cc(-c3ccccc3O)n[nH]2)c1,56,-1,5,-43,-65,65*
CCc1nc2c(OCc3cccc(Cl)c3)cccn2c1N(C)C(=O)Nc1ccccc1OC,nt,nt,-5,-9,nt,6
COc1cccc(N2C(=O)/C(=C\c3cccs3)NC2=S)c1,15,0,12,6,-11,43*
CSc1ccc(CNc2ccc(C)c(C)c2)cc1,78,-19,-1,11,-79,59*
CNC(=O)COc1coc(CN2CCN(C(=O)c3ccco3)CC2)cc1=O,-2,4,35*,4,1,-2
